D1 antagonist: blocks dopamine activation of the human D1 receptor | activity change, negative = inhibition, % at 10 µM | 360,000 compounds, 3.2% hits | P21728 | HEK293 TREx D1 cells, calcium flux, dopamine EC80; hits give low values; in the data active means activity change below about -30%; further: on the % scale 0 is the no-effect control and ±100 the full control effect
Target sequence (P21728 whole entry, looked up): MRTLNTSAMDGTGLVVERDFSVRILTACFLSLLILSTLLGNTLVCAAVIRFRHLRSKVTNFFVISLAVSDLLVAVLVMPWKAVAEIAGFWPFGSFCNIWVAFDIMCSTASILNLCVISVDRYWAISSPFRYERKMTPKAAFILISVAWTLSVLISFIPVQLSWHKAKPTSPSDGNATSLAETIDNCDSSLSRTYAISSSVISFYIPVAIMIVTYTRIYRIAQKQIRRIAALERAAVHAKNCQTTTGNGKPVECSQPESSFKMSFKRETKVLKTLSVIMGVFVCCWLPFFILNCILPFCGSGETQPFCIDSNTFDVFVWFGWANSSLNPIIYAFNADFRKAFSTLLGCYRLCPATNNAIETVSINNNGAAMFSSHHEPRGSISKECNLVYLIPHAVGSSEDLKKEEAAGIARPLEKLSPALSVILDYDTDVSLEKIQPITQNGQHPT
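Kinetic fluorescence of a calcium dye serves as the read-out. D1-expressing Hek293 Trex cells, induced overnight at 30 C, are exposed to compound for 180 s before an EC80 dopamine addition, then read 180 s further.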
D1 agonist: agonists of human D1 dopamine receptor. P21728. HEK293 T-REx D1 cells, calcium flux, agonist mode. activation, % at 2 µM. 360,000 compounds, 1% hits; further: 0% is about no effect
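Tetracycline-induced HEK293 TREx D1 cells, force-coupled to calcium signalling, were dye-loaded with a no-wash calcium kit. Compound was pin-added after a 10 s baseline. Fluorescence was read kinetically at 1 cycle/s for 180 s, with calcium rises flagged as agonism.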
TRHR PAM: allosteric enhancers of human TRH receptor; P34981; TRHR cells, fluo-8 calcium fluorescence, EC20 TRH enhancement; enhancement, % at 2 µM; 360,000 compounds, 0.66% hits; AID 493056; in the data active means enhancement above about 30%; further: 0% is about no effect
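Enhancer read-out: after compound pinning and an initial kinetic agonist-mode read, an EC20 of TRH (10 nM final) was injected and fluo-8 calcium signal (Ex 480/Em 530) followed at 1 s/cycle for 100 cycles in TRHR-expressing cells.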
D1 PAM: human D1 dopamine receptor positive modulation; potentiation, % at 10 µM; HEK293 TREx D1 cells, calcium flux, dopamine EC20 potentiation; P21728; 360,000 compounds, 0.036% hits; in the data active means potentiation above about 30%; further: 0% is about no effect
TRHR ag: TRH receptor (human) agonism; AID 493084; 360,000 compounds, 0.18% hits; activation, % at 2 µM; TRHR cells, calcium flux fluo-8, FDSS agonist mode; further: 0% is about no effect
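Read-out: compound-evoked intracellular calcium rise in TRHR cells, fluo-8 dye, kinetic FDSS fluorescence at 1 s/cycle following a 10-cycle baseline. Cells cultured overnight before dye loading (30 min–1.5 h, RT).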
The depositor's hits bear a star; . = no result shown. Only some compounds are listed: those with a hit (about 4.7% of all), similar ones and a draw of the others. Unless noted, no stated cut-off is given here; in the data, active means activation above about 30%; inactive means the rest.

SMILES	D1 antagonist	D1 agonist	TRHR PAM	D1 PAM	TRHR ag
COc1cc(OC)cc(C(=O)N[C@H](C(=O)Nc2ccc3c(c2)OCO3)C(C)C)c1	-33*	3	1	2	2
Cc1ccsc1C1C=C(c2cccc(Br)c2)Nc2ncnn21 (configuration not stated)	7	43*	-2	-1	24
O=c1/c(=C/c2ccc(O)c([N+](=O)[O-])c2)sc2nc3ccccc3n12	-2	7	0	-8	0
CC1CCC(NC(=O)COC(=O)C2=NN(c3ccccc3)C(=O)CC2)CC1 (configuration not stated)	-1	0	7	-1	0
O=C(c1cccc(Cl)c1)N1CCN(Cc2ccc3c(c2)OCO3)CC1	-3	2	0	-3	0
COc1ccc(-n2nc(C(=O)NCCc3ccc(OC)c(OC)c3)c3c4ccccc4n(C)c3c2=O)cc1Cl	-18	4	-4	4	2
CCN(CC)S(=O)(=O)c1cccc(C(=O)N/N=C/c2ccccn2)c1	4	4	-2	2	0
COc1ccc(N(Cc2cccs2)C(=O)COc2cccc(Cl)c2)cc1	-7	25	-3	-1	2
O=C(CN1C(=O)c2ccccc2S1(=O)=O)NC1CC2CCC1C2 (configuration not stated)	-73*	0	4	.	0
COC1=C/C(=C/c2c(N)n3nc(-c4ccc(C)cc4)sc3nc2=O)C=CC1=O	14	7	0	-3	5
O=C(O)CC1S/C(=N/N=C/C=C/c2ccccc2)NC1=O (configuration not stated)	19	1	0	0	0
CCCCCn1nc(C(=O)N(CCOC)c2c(N)n(CCCC)c(=O)[nH]c2=O)c2ccccc2c1=O	-3	-2	-6	-5	0
CC1CC(C)CN(CCCNC(=O)c2ccc3c(c2)N(Cc2ccccc2)C(=O)c2ccccc2S3=O)C1 (configuration not stated)	3	80*	-4	-6	-1
O=C1NC(=O)/C(=C/c2ccccc2OCc2ccccc2)S1	-11	5	-2	-4	1
CN(Cc1ccccc1)S(=O)(=O)c1ccc(Cl)nc1	2	0	3	1	-1
CCCCn1cnc2c(c(-c3ccccc3)c(-c3ccccc3)n2Cc2ccco2)c1=N	-3	47*	-12	-8	1
COc1cccc(NC(=O)CN2C(=O)NC3(CCCc4ccccc43)C2=O)c1 (configuration not stated)	7	1	-3	1	0
CCOC(=O)C1(CCOc2ccccc2)CCN(Cc2ccc(OC)c(O)c2)CC1	-71*	27	-1	0	-1
CCN(CC(=O)NC1CCS(=O)(=O)C1)c1ccc([N+](=O)[O-])cc1C#N (configuration not stated)	-31*	2	5	-3	0
O=C(CSCc1ccccc1F)NCc1ccc(F)cc1	-35*	2	7	0	-1
COc1cccc(N2C(=O)CSC23C(=O)N(CC(=O)NCc2ccc(C)cc2)c2ccccc23)c1 (configuration not stated)	8	0	-6	-4	0
CCN1CCN(CCCNC(=O)c2cc3c(=O)n(C)c4ccccc4c3s2)CC1	7	3	5	-2	0
C=CCNc1cnn(-c2ccccc2)c(=O)c1Cl	4	0	1	-2	0
COc1ccc(/C=C/C(=O)NC(=S)NNC(=O)c2c(-c3ccccc3)noc2C)cc1	6	3	7	-10	1
O=C(CN1C(=O)C2(SCC(=O)N2c2ccccc2)c2ccccc21)NCc1ccccc1 (configuration not stated)	-4	-1	0	0	0
SMILES	D1 antagonist	D1 agonist	TRHR PAM	D1 PAM	TRHR ag
O=C1/C(=C/c2ccc(Br)cc2)Oc2cc(O)ccc21	-10	45*	0	-6	14
COc1ccc(S(=O)(=O)n2c(C)nc3ccccc32)cc1C	-75*	7	-5	-2	0
Cc1ccc(S(=O)(=O)NCc2nc(-c3cccc(C)c3)no2)cc1	-20	18	-4	-2	1
CCOc1ccc(-n2c(=O)[nH]cc(C(=O)N3CCCc4ccccc43)c2=O)cc1	-1	1	-1	0	0
COc1ccc2[nH]c(=O)c(CN(Cc3cccnc3)C(=O)Nc3ccccc3)cc2c1	-37*	0	-2	-4	-1
Cc1ccc(C)c(NC(=O)CSc2ccc(-c3cccs3)nn2)c1	-81*	1	22	-7	0
CN1/C(=C\C(=O)COC(=O)c2ccccc2O)C(C)(C)c2ccccc21	-5	7	0	-5	0
COc1ccc(-c2noc(CSc3nc4ccccc4[nH]3)n2)cc1OC	-4	3	1	-5	-2
Cc1ccc(NC(=O)Nc2cccs2)c(C)c1	-41*	11	-2	1	0
COc1ccc(CCNc2nc(-c3sc(N)nc3C)cs2)cc1OC	-61*	1	-9	-7	1
O=C(O)CSC1CC(=O)N(c2ccc(Br)cc2)C1=O (configuration not stated)	-4	9	40*	-5	0
CCNCCC(CCC(C)C)c1ccc2c(c1)OCO2 (configuration not stated)	5	19	11	-3	5
COc1ccc(CNc2nc3ccccc3n2CCN2CCCCC2)c(OC)c1	-41*	13	-4	-9	3
O=C(O)CCC(=O)N1CCN(c2ncccn2)CC1	-32*	3	-6	2	0
COc1ccc(N2CCN(C(=O)NC3CC(=O)N(c4ccc(OC)cc4)C3)CC2)cc1 (configuration not stated)	-45*	5	5	-7	-3
O=C(NCC1CCCO1)c1c[nH]c2ccc(S(=O)(=O)Nc3ccc(F)cc3F)cc2c1=O (configuration not stated)	22	-1	19	0	-1
CCn1c(Oc2ccc(F)cc2F)nc2c1c(=O)n(C)c(=O)n2C	-4	-1	-3	-3	-1
Cc1ccc(NC(=O)Cc2coc3ccc(C(C)C)cc23)c(C)c1	-9	5	-1	2	0
Cn1c(CNC(=O)c2ccc(Cl)cc2)nnc1SCC(=O)N1CCOCC1	9	4	-4	0	0

Screens as filed in PubChem BioAssay.
